# Cruzain inh Det – blocks cruzain activity in presence of Triton detergent. P25779. purified cruzain, Z-FR-AMC fluorescence, 0.01% Triton. hit rate 0.43% among 200,000. Potency, µM, for the others: max response, negative = inhibition, usual class: inhibitors;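 further: plate controls were neutral wells for no effect and buffer without enzyme for full effect; nearly all actives have a fitted effect of over 40% in size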
# Target sequence (P25779 123-467 limits assumed): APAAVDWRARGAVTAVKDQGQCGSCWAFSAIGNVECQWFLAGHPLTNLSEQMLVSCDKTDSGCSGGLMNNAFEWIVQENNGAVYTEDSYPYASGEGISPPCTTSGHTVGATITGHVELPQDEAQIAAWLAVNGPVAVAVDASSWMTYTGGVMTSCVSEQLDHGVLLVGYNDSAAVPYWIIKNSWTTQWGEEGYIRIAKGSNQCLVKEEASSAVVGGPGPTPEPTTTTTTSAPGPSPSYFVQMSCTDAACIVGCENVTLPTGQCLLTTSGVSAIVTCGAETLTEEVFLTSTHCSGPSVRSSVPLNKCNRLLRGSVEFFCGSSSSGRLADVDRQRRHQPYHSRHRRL
#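 Cysteine protease activity tested under reducing, mildly acidic conditions (100 mM sodium acetate pH 5.5, 5 mM DTT) plus 0.01% Triton X-100. Cruzain 1.5 nM; substrate Z-FR-AMC 2 uM; 15 min compound preincubation at room temperature.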
# Cruzain noTriton – blocks cruzain activity in detergent-free assay; purified cruzain, Z-FR-AMC fluorescence, no detergent; Potency, µM, without a hit: max response, negative = inhibition, actives largely listed as inhibitors; hit rate 2.3% among 200,000;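 further: plate controls were enzyme without inhibitor for no effect and buffer without enzyme for full effect; nearly all actives have a fitted effect of over 40% in size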
#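 Purified cruzain at 1.5 nM, pre-incubated 15 min with compound at room temperature in 100 mM sodium acetate pH 5.5, 5 mM DTT, 0.00005% Triton X-100. Reaction started with 2 uM Z-FR-AMC; AMC fluorescence increase over 60 s gives rate.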
# The depositor's hits bear a star; ? = inconclusive. The list is not random: actives were taken first. Their share in the collection is about 2.4%. The call rests on the fitted dose curve; in most records, active means well fitted curve in the direction sought with a large enough effect; inconclusive means small, poorly fitted or top-dose-only effect, or another doubt; inactive means no such curve, though single readings can be large; an effect the other way counts as inactive or inconclusive. Potency means the concentration at half of the fitted maximal effect.
SMILES,Cruzain inh Det,Cruzain noTriton
CCOc1ccc(CCNC(=O)c2ccc3c(c2)c(C)c(C)n3Cc2ccccc2)cc1OCC,0%,?
CCSc1ccccc1C(=O)Nc1ccc(-c2nc3ccccc3s2)c(O)c1,1%,7.9µM*
Cc1nc2ccccc2c(=O)n1-c1ccc(NC(=O)c2cccc([N+](=O)[O-])c2)cc1,-1%,-4%
COc1ccccc1NC(=O)c1ccc(NS(=O)(=O)c2ccc(F)c(F)c2F)cc1,-1%,-18%
N#Cc1sc2nc(-c3cccs3)cc(-c3ccccc3)c2c1N,-1%,16µM*
O=C(COC(=O)[C@H](Cc1ccccc1)NC(=O)c1cccs1)Nc1c(Cl)cccc1Cl,16µM*,25µM*
Cc1cc(C)nc(SCC(=O)N/N=C\C(Br)=C\c2ccccc2)n1,-7%,6%
Cc1oc(-c2ccccc2F)nc1Cn1c(SCc2ccccc2F)nc2ccncc21,-15%,-6%
COC(=O)Cn1c(=NC(=O)c2ccc([N+](=O)[O-])s2)sc2cc(Br)ccc21,-4%,10µM*
Cc1ccc(-c2nn(-c3ccc(F)cc3F)c3c2cnc2c(F)cccc23)cc1,1%,-9%
Cc1ccc(-c2nc3ccccc3s2)cc1NC(=S)NC(=O)c1cccc2ccccc12,-4%,6.3µM*
Oc1ccc(Nc2nc(-c3ccc(Cl)cc3)nc3ccccc23)cc1,-8%,?
Cc1c(C)c2cc(Cl)c(O)c(CN(C)C)c2oc1=O,32µM*,?
O=C(Cc1nnc(NC(=O)Nc2ccccc2)s1)NCc1ccccc1,-2%,-75%
O=C(Nc1ccc(N2CCCC2)cc1)C(c1ccccc1)c1ccccc1,-12%,7.9µM*
Cc1ccc(-c2nc(C)c(CCNS(=O)(=O)c3ccc(F)c(C(F)(F)F)c3)s2)cc1,-12%,?
COc1ccc(/C=C/C(=O)Nc2cc(C)nn2-c2nc3ccccc3n2Cc2cccc([N+](=O)[O-])c2)cc1,0%,7.9µM*
CC(C)C(NS(=O)(=O)c1cccc2cccnc12)C(=O)Nc1ccc(OC(F)(F)F)cc1 (configuration not stated),-7%,10%
CCN1CCN(c2oc(/C=C/c3cc(OC)c(OC)c(OC)c3)nc2C#N)CC1,-1%,-4%
CCCC12CN3CC(C)(CN(C1)C3c1ccc(OCc3ccccc3)cc1)C2=O (configuration not stated),2%,-15%
Cc1ccc(NC(=O)c2ccc(N/N=C/c3cccc(O)c3)c([N+](=O)[O-])c2)cc1,0%,10µM*
O=C(c1csnn1)N1CCC2(CC1)CN(c1cccc(-c3ccccc3)c1)C2,-1%,?
O=C(Nc1ccc(F)cc1)c1sc2cc(C(F)(F)F)cnc2c1-c1cccs1,0%,25µM*
CC(C)C(c1nnnn1C1CCCCC1)N1CCc2ccccc21 (configuration not stated),-1%,13%
COc1cccc(N2CC(C(=O)Nc3nnc(SCC(=O)c4ccccc4)s3)CC2=O)c1 (configuration not stated),-4%,-26%
SMILES,Cruzain inh Det,Cruzain noTriton
O=C1CC(N(CCc2ccccc2)C(=S)Nc2cc(Cl)ccc2Cl)C(=O)N1c1c(Cl)cccc1Cl (configuration not stated),1%,13µM*
CCOc1ccc(NC(=O)Cn2c(C)cc3ccccc3c2=O)cc1,0%,-10%
COc1ccc(N2C(=O)CC(Sc3ncn[nH]3)C2=O)c(OC)c1 (configuration not stated),6%,?
Cn1nccc1C(=O)Nc1ccn(C23CC4CC(CC(C4)C2)C3)n1,-5%,-7%
Cc1ccc(NC(=O)CSc2nccn2C2CCCC2)cc1,1%,-4%
COC(=O)c1cc2occc2n1CC(=O)Nc1ccc(C)cc1Cl,-1%,-2%
Cc1cccc(NC(=O)CSc2nnc(NC(=O)c3ccc(S(=O)(=O)N4CCOCC4)cc3)s2)c1C,-1%,-11%
COC(=O)c1c(NC(=O)COC(=O)CNC(=O)C2CCCCC2)sc(C)c1C,4µM*,10µM*
Oc1ccc(C2Nc3cccc4cccc(c34)N2)c(O)c1,?,16µM*
O=C(CSc1nc2c(oc3ccccc32)c(=O)[nH]1)Nc1cccc(Cl)c1,1%,7.9µM*
Cc1cc2nnc(SCC(=O)NCc3cccs3)n2c(N)n1,1%,-8%
CC(=O)c1c(C)oc2ccc(NS(=O)(=O)c3ccc(C(C)C)cc3)cc12,-10%,8%
O=C(CSc1nnc(-c2ccco2)o1)c1ccccc1,-7%,16µM*
Cc1ccc(/C=C2\SC(=S)N(CC(=O)Nc3ncc(Cc4ccccc4Cl)s3)C2=O)cc1,-10%,3.2µM*
Cn1c(=O)c2c(SCC(=O)NCc3ccco3)nc(-c3cccc(F)c3)nc2n(C)c1=O,4%,-11%
O=C(CSc1ccc2ccccc2c1Br)Nc1cccc(S(=O)(=O)NC2=NCCCCC2)c1,-5%,20µM*
COCCn1c(=NC(=O)c2sc3ccccc3c2Cl)sc2cc(S(N)(=O)=O)ccc21,-15%,6%
CC(C)NC(=O)c1ccccc1NC(=O)/C=C/c1ccc([N+](=O)[O-])cc1,5%,-5%
COc1ccc(OC)c(NC(=O)c2oc3c(c2C)-c2nn(Cc4ccc(Cl)cc4)cc2CC3)c1,-5%,-17%
CCC(=O)C1=C(c2cccc([N+](=O)[O-])c2)N(C(=O)CC)n2c(nnc2C2CCCCC2)S1,0%,-19%
O=C(NCc1ccc(Cl)cc1)c1cc2ccccc2o1,-6%,-6%
CN(C)c1ccc(-c2nc(-c3ccco3)no2)cc1[N+](=O)[O-],-3%,?
CCOC(=O)c1ccc(NC(=O)Nc2cc3c(cc2N2CCCC2)n(C)c(=O)n3C)cc1,-8%,?
N#CC1=C(N)SC(N)=C(C#N)C1c1cccc(Oc2ccccc2)c1,-18%,25µM*
COc1ccc(/C=N/NC(=O)CSCc2ccc([N+](=O)[O-])cc2)cc1OC,-3%,-7%
SMILES,Cruzain inh Det,Cruzain noTriton
Cc1occc1C(=O)N=Nc1c(O)n(C)c2ccccc12,-5%,-8%
CC(C)OCCCn1c(=O)c2ccccc2n2c(-c3ccc(F)cc3)nnc12,-4%,1%
COc1cccc(-c2nc(-c3ccc(NC(=O)c4cccnc4)cc3)no2)c1,-4%,19%
CCOc1ccc(Br)cc1S(=O)(=O)Nc1ccc(C(=O)Nc2ccc(C)cc2)cc1,-4%,32µM*
CS(=O)(=O)N(CC(=O)Nc1ccc2c(c1)OCCO2)Cc1ccccc1,1%,0%
COc1ccc(-n2c(=O)c(CCc3ccccc3)nc3cncnc32)cc1,-4%,-11%
CSc1nsc(/C=C/Nc2cccc(Cl)c2)c1C#N,-6%,20µM*
Cc1ccc(C(C)C)c(OCCSc2nc(-c3ccccc3F)nc3cc(=O)[nH]n23)c1,2%,?
CC(=O)c1cccc(NC(=O)C2CCN(S(=O)(=O)c3ccc(F)cc3)CC2)c1,2%,-11%
COC(=O)c1ccc2c(=O)n(Cc3ccco3)c(SCC(=O)Nc3ccc(C)c(Cl)c3)nc2c1,7%,6.3µM*
O=C1CCCC=C1[C@@H](O)CCOC(c1ccccc1)(c1ccccc1)c1ccccc1,0%,2%

# From PubChem BioAssay
